# The list is not random: actives were taken first. Their share in the collection is about 7.4%.
# Luciferase inh – Firefly luciferase inhibition profiling of diverse chemical library using quantitative high-throughput screening; Luciferin 4-monooxygenase (Photinus pyralis), P08659; purified P. pyralis luciferase, luminescence, biochemical; Potency, µM (titrated, usually from 115 µM), actives largely listed as inhibitors; 76,000 tested, 2.5% active; note: nearly all actives have a fitted effect of over 65% in size
#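 Luminescence read by CCD imaging after purified firefly luciferase (10nM final) was added to substrate buffer holding 10uM D-luciferin and 10uM ATP, pH 7.5, pre-dosed with compound.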
# 3T3 cytotox – Cytotoxic Profiling in NIH 3T3 Cell Line of Diverse Libraries Using Quantitative High-Throughput Screening | NIH 3T3 viability, CellTiter-Glo ATP luminescence, 48-72 h | Potency, µM (series often up to 96.7 µM), inactives show at the highest dose activity change, negative = cytotoxicity, actives largely listed as inhibitors | 94,000 tested, 4.3% active; note: nearly all actives have a fitted effect of over 55% in size
#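 ATP-dependent luminescence (CellTiter-Glo) served as the viability signal for NIH 3T3 cells treated with compound for 48 or 72 hr at 37 °C.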
# HEK293 tox – Cytotoxic Profiling in HEK 293 Cell Line of Diverse Libraries Using Quantitative High-Throughput Screening; HEK 293 viability, ATP luminescence (CellTiter-Glo), 48-72 h; Potency, µM (highest dose often 115 µM), for inactives: top-dose activity change, negative = cytotoxicity, hits mostly inhibitors; 94,000 tested, 6.6% active; note: nearly all actives have a fitted effect of over 60% in size
#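 Cells seeded first (HEK 293, 250 cells/well), then compound added by pintool. Incubation ran 48 or 72 hr at 37 degree Celsius. CellTiter-Glo was added and luminescence imaged after 10 min at room temperature.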
# HEK293 viab – GF-AFC viability counterscreen for inhibitors of alpha-synuclein gene (SNCA) expression; HEK-293-SNCA-luc viability, GF-AFC fluorescence, 24 h; 150,000 tested, 0.12% active; Potency, µM (series often up to 57.1 µM), for inactives: at the top dose activity change, negative = cytotoxicity, usual class: cytotoxic;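 note: 0% = DMSO-treated cells and -100% = medium-only wells without cells; nearly all actives have a fitted effect of over 30% in size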
#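 HEK-293-SNCA-luc cells (1500/well) plated 24 h, then exposed 24 h to a dilution series; GF-AFC added 30 min at 37C, fluorescence 405/540 nm; normalised to medium-only and DMSO wells, Hill fit.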
# NPR1 antag – Natriuretic polypeptide receptor (hNpr1) antagonism - Primary qHTS; HEK293 hNpr1 GloSensor cGMP, ANP-stimulated luminescence; 76,000 tested, 1.6% active; AID 1347048, 2019; Potency, µM (doses to about 46.3 µM), without a hit: top-dose activity change, negative = inhibition, most hits filed as inhibitors; calls by dose curve; note: nearly all actives have a fitted effect of over 60% in size
#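 HEK293 cells stably expressing human Npr1 and cGMP GloSensor pGS-40F, loaded 2 h with 2% GloSensor reagent, given compound 30 min at room temperature. Luminescence read before and 20 min after 0.1 nM hNppA.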
# SNCA expr inhib – Primary qHTS assay for inhibitors of alpha-synuclein gene (SNCA) expression; HEK-293 SNCA-luciferase knock-in, luminescence, 24 h; Potency, µM (top dose mostly 57.2 µM), for inactives: at the top dose activity change, negative = inhibition, usual class: inhibitors; 140,000 tested, 0.17% active;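 note: plate controls were DMSO cells for no effect and cell-free wells for full effect; nearly all actives have a fitted effect of over 45% in size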
# * marks the source's active call; other numbers are inactive results; i = inactive; ? = inconclusive; / = no result given; [ ] = dose if it differs, or a comment. Unless noted, calls come from the whole dose curve; as a rule, active = well fitted curve in the direction sought with a large enough effect; inconclusive = small, poorly fitted or top-dose-only effect, or another doubt; inactive = no such curve, though single readings can be large; an effect the other way counts as inactive or inconclusive. Unless noted, % is set by controls: 0 for no effect and ±100 for the full control effect; potency is the fitted concentration of half-maximal effect.
SMILES,Luciferase inh,3T3 cytotox,HEK293 tox,HEK293 viab,NPR1 antag,SNCA expr inhib
COc1ccccc1CCNC(=O)C1CC(c2ccccc2)CN(C(=O)C2CC2)C1 (stereo not given),i,?,31.6µM*,?,-0.6%,11.7%
O=C(O)C1(c2ccccc2)CCN(S(=O)(=O)c2cccs2)CC1,/,?,-4.3%,-1.6%,/,4.4%
CCn1ccc(C(=O)NC2CCCN(c3cc(-c4ccc(Cl)cc4)[nH]n3)C2)n1 (stereo not given),35.5µM*,?,?,-17.1%,-15.3%,53.3%
CCCc1noc(-c2cccn3c(CNC(=O)CCC4CCCC4)nnc23)n1,i,i,i,-1.9%,-0.7%,-3.2%
Cc1cc(C)cc(NC(=O)N2CCCC(c3noc(COc4ccccc4)n3)C2)c1 (stereo not given),?,?,?,-2.4%[12.5 µM],-19.2%,1.0%
Cc1cc(Cn2cc3c4c(cccc42)[C@H](CC(C)C)N[C@H](C(=O)NCCN(C)C)C3)no1,i,22.4µM*,35.5µM*,-2.4%,6.3%,10.6%
COc1ccccc1-n1cc(C(=O)NC[C@@H]2C[C@H](F)CN2)cn1,i,-14.7%,-8.9%,?,4.4%,-0.9%
COC[C@@H]1CN(C(=O)c2ccccn2)C[C@H]1c1ccccn1,i,i,-0.7%,-0.8%,-1.5%,2.9%
COc1ccccc1-c1cnc(Nc2cccc(N[S+](C)(=O)[O-])c2)c2c1CCO2,?,20µM*,39.8µM*,?,31.6µM*,?
OCc1ccc(CN2C[C@H](O)C[C@H]2c2nc(-c3ccccc3)no2)o1,44.7µM*,-14.5%[174 µM],-8.0%[172 µM],-7.5%[87.6 µM],3.8%[70.6 µM],109.2%[87.6 µM]
CCNC(=O)N1CC2=CC(C)(C)COc3ccc(OC)c(c32)C1C(=O)OCC (stereo not given),/,-17.0%,?,/,/,/
O=C(O)Cn1ccc2cc(OCc3cccc(-c4ccc(F)cc4F)c3)cnc21,20µM*,-3.0%[138 µM],?,1.5%[87.6 µM],4.5%[70.6 µM],8.2%[87.6 µM]
Cc1ccc(Nc2ccnc(N3CCC(NC(=O)c4ccc(C)cc4)CC3)n2)cc1,/,?,?,-26.4%,/,18.8%
COc1cccc(NC(=O)c2ccc3c(c2)NC(C)(CNc2ccccc2)CO3)c1 (stereo not given),?,28.2µM*,39.8µM*,?,?,?
CC(=O)N1CCC(Cc2noc(C3CCOCC3)n2)C1 (stereo not given),i,i,2.1%,-6.7%,-0.4%,-15.8%
CCN(CCNC(=O)C1Cn2cccc2C(=O)N1C)Cc1ccccc1 (stereo not given),i,i,i,0.2%,0.5%,-18.8%
O=C(O)COc1ccc(-c2nccc3c2C(=O)N(Cc2cccc(C(F)(F)F)c2)CC(COc2ccccc2)O3)cc1 (stereo not given),i,?,i,3.4%,2.4%,-8.7%
O=C(CC1CCCN(c2cnn(CC3CC3)c(=O)c2)C1)Nc1cccc(F)c1 (stereo not given),i,22.4µM*,?,-7.5%,1.2%,-16.9%
COc1ccccc1CC(=O)Nc1ccc2c(N3CCCCC3)ncnc2c1,i,?,25.1µM*,-4.2%,?,8.6%
COc1ccc(-c2cc(N3CCCC(NC(=O)c4ccc(F)cc4Cl)C3)n[nH]2)cc1 (stereo not given),?,?,?,-19.3%,-20.5%,70.6%
Cc1cc(C(=O)N2CCCC(C(=O)Nc3cccc(-c4cc5ccccc5[nH]4)c3)C2)nn1C (stereo not given),?,?,31.6µM*,?,-6.3%,?
COc1cc(OC)c(CNC(=O)c2c(C)noc2-c2ccc(OC(F)(F)F)cc2)c(OC)c1,i,?,39.8µM*,-7.0%,-12.6%,2.0%
CC(C)CCNC(=O)C1Cn2cccc2C(=O)N1Cc1ccccc1 (stereo not given),i,-12.8%,-12.1%,3.4%,-6.7%,1.1%
Cc1ccc(CN2CCc3nc(C(=O)Nc4nc(C)cs4)oc3CC2)cc1,i,?,70.8µM*,-22.5%[87.6 µM],-21.0%[70.6 µM],?
O=C1NCCCCCN(Cc2cn[nH]c2-c2cccs2)[C@H]2CCC[C@@H]12,i,-29.0%,-9.0%,0.3%,1.4%,-1.6%
SMILES,Luciferase inh,3T3 cytotox,HEK293 tox,HEK293 viab,NPR1 antag,SNCA expr inhib
CN(C)c1cccc(-c2cc(-c3cn[nH]c3)c3cncn3c2)c1,?,14.1µM*,?,-5.4%[87.6 µM],-12.5%[70.6 µM],-20.2%[87.6 µM]
Cn1nccc1C(=O)N1CCC2(CC1)CC(N(Cc1ccccc1)C1CC1)CCO2 (stereo not given),i,-6.5%,?,-17.7%,-16.6%,-17.9%
COc1c(F)ccc(C(=O)NC2CC(=O)N(CCc3ccc(F)cc3)C2)c1F (stereo not given),i,-22.2%,-0.7%,-13.9%,0.5%,1.3%
O=C(NC1CC1)c1ccccc1OC1CN(Cc2cc(F)c(F)c(F)c2)C1,i,?,?,-1.9%,-9.8%,0.6%
N#Cc1cccc(-c2cn3c(n2)N(C(=O)c2cccs2)CCC3)c1,?,-5.4%,?,-0.9%,1.7%,9.5%
COc1cccc(-c2ccc(C(=O)N3CCC(NC(=O)c4ccccc4C)CC3)cc2)c1,/,39.8µM*,?,5.7%[12.5 µM],/,-0.7%
COCCN(C)C(=O)c1cn2cc(-c3ccc(F)cc3)n(CC=C(C)C)c(=O)c2n1,i,i,-0.7%,18.3%,-1.5%,-4.6%
COc1ccc(-c2cccc(C(=O)N3CCC(NC(=O)Nc4ccc(Cl)cc4)CC3)c2)nn1,/,25.1µM*,44.7µM*,/,/,/
COC(=O)CNC(=O)C1CCCN1c1nccc(Nc2ccccc2F)n1 (stereo not given),/,-27.9%,-20.7%,-14.1%[12.5 µM],/,?
CCOc1cccc(Nc2nn(-c3ccc(OC(F)(F)F)cc3)nc2C(C)=O)c1,/,/,/,4.7%,/,18.3%
O=C(c1cccnc1)N1CCCC(c2noc(COc3ccccc3)n2)C1 (stereo not given),i,-4.0%,-12.5%,-6.6%[12.5 µM],-14.4%,0.5%
CCC1CN(C(=O)c2ccc3nc[nH]c3c2)CCC(=O)N1Cc1ccccc1 (stereo not given),i,-25.4%,-29.2%,16.7%,-10.2%,15.2%
CN1CCCCCC(O)c2cc(C(=O)N3CCN(c4ccc(F)cc4)CC3)ccc21 (stereo not given),i,?,44.7µM*,-22.4%,-27.4%,-15.0%
COc1ccc(Cl)cc1S(=O)(=O)N1CCC(c2c[nH]c3c(C)cccc23)CC1,i,?,?,-3.4%,-14.3%,-0.1%
c1cc(-c2cc(-c3cn[nH]c3)cn3cncc23)ccn1,i,28.2µM*,35.5µM*,-14.0%[87.6 µM],1.5%[70.6 µM],?

# Compound activity as filed in PubChem BioAssay.
